Results published in PubChem BioAssay (NCI).
About 79,000 compounds went through this panel and 15% of them were active in at least one assay; those are over-represented in the sample as a whole. Activity calls are given as the source filed them. Rule as the data show it: active = growth inhibition above about 70%; inactive = the rest. Where a SMILES comes first, the peptide text is derived from it. [ ]: non-standard residue; d: D form. The star is where a group is joined. ξ: configuration not given here. Boc = CC(C)(C)OC(=O)*; ξV = CC(C)C(N)C(=O)O; OBn = c1ccc(CO*)cc1

Columns and labels:
[1] = NCI Yeast Anticancer Drug Screen. Data for the rad50 strain (AID 155);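 also: 0% = growth of vehicle-only cultures of the same strain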; settings: S. cerevisiae rad50 strain growth inhibition; at 50.0 µM; active compounds read high
Procedure, shortened: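 Relative growth inhibition (compound vs vehicle) was measured in yeast with a defined repair-gene alteration.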

[2] = NCI Yeast Anticancer Drug Screen. Data for the mec2-1 strain (AID 157); settings: S. cerevisiae mec2-1 strain, at 50.0 µM, active compounds read high
Procedure, shortened: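 Yeast mec2-1 mutant treated with compound. Readout: growth inhibition vs vehicle controls.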

[3] = NCI Yeast Anticancer Drug Screen. Data for the sgs1 mgt1 strain (AID 161);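 also: 0% = growth of cultures given vehicle only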; settings: S. cerevisiae sgs1 mgt1 strain, at 50.0 µM, active compounds read high
Procedure, shortened: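 Read-out: growth inhibition vs vehicle controls. Cells: mutant yeast strain deficient in DNA damage repair.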

[4] = NCI Yeast Anticancer Drug Screen. Data for the cln2 rad14 strain (AID 165);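 also: 0% = growth equal to vehicle treated cultures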; settings: S. cerevisiae cln2 rad14 strain, at 50.0 µM, active compounds read high
Procedure, shortened: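 cln2 rad14 yeast strain; compound exposure; growth inhibition read vs vehicle controls.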

[5] = NCI Yeast Anticancer Drug Screen. Data for the bub3 strain (AID 167); settings: S. cerevisiae bub3 mutant strain, at 50.0 µM, active compounds read high
Procedure, shortened: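 Screening used yeast with an engineered genetic alteration affecting cell cycle control. Compound-exposed cultures were compared with vehicle cultures, and reduced growth was taken as inhibition.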

[6] = NCI Yeast Anticancer Drug Screen. Data for the mlh1 rad18 strain (AID 175); settings: S. cerevisiae mlh1 rad18 strain growth inhibition; at 50.0 µM; active compounds read high
Procedure, shortened: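 Yeast w/ defined DNA-repair lesions; compound exposure; growth vs vehicle controls → % inhibition.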

Measured: growth inhibition

CN(C)C12CCCCCC1S(=O)(=O)C2 (stereo not given)
inactive: [1] -0.05% | [2] -20.1% | [3] 0.85% | [4] -17.6% | [5] -22.4% | [6] 3.45%

CCN(Cc1ccccc1)c1ccccc1C
inactive: [1] 12% | [2] -6.85% | [3] 10.8% | [4] 0% | [5] 7.65% | [6] 1.45%

CN(C)CCNC(=O)c1cccc2[nH]c(-c3ccncc3)nc12
inactive: [1] 5.9% | [2] -16.2% | [3] -37.4% | [4] -19.9% | [5] -48% | [6] -89.1%

Cc1ccc2cccnc2c1
inactive: [1] 21.9% | [2] -4.6% | [3] -0.95% | [4] 11.2% | [5] 2.85% | [6] 5%

CN1C(CC(=O)c2ccccc2)CCCC1CC(O)c1ccccc1 (stereo not given)
inactive: [1] 13.9% | [2] 2.25% | [3] 25.4% | [4] 40.4% | [5] -2.4% | [6] 36.1%

CCOC(=O)c1c(O)nc2sc3ccccc3n2c1=O
inactive: [1] 19% | [2] 12.7% | [3] 6.7% | [4] -1.75% | [5] 13.6% | [6] 41.4%

N#C/C(c1ccccc1)=[N+](/[O-])O
inactive: [1] 2.55% | [2] -4.9% | [3] 2.5% | [4] -20.7% | [5] -17.5% | [6] 13.7%

COC(=O)C1CN(c2ccccc2)CCC1=O (stereo not given)
inactive: [1] -28.9% | [2] -31.8% | [3] -0.55% | [4] -35.7% | [5] -10.3% | [6] -12.7%

Cc1ccc(N=C(c2ccccc2)c2ccc([N+](=O)[O-])cc2)cc1
inactive: [1] -16.6% | [2] -7.05% | [3] -21.7% | [4] -26.9% | [5] 21.4% | [6] -11.8%

CCOC(=O)OC1CCCCC1c1ccccc1 (stereo not given)
inactive: [1] 13.7% | [2] -12.9% | [3] -7.15% | [4] -14.9% | [5] -20.1% | [6] -16.2%

CC1(C(=O)O)C2CCC(C2)C1C(=O)O (stereo not given)
inactive: [1] 11.8% | [2] 5.8% | [3] -2.7% | [4] -46.1% | [5] 3.7% | [6] 3.35%

COc1cc2c(c(OC)c1OC)-c1ccc(SC)c(=O)cc1[C@@H](NC(=O)NCCCl)CC2
inactive: [1] 1.1% | [2] -16.8% | [3] -18.1% | [4] 4.6% | [5] -28.4% | [6] -10.2%

CCCCCCCCN1N=CC(CC)C1CCC (stereo not given)
inactive: [1] 3.15% | [2] -11.8% | [3] 6.5% | [4] 11.3% | [5] -0.8% | [6] 1.45%

COc1cc(/C=C2/C(=O)N(C(=O)c3ccccc3O)N=C2C)ccc1O
inactive: [1] -6.55% | [2] -10.3% | [3] -9.4% | [4] 9.75% | [5] 1.65% | [6] -13.9%

CCCCCCCCCCCCCC(=O)Oc1ccc2ccccc2c1
inactive: [1] -4.05% | [2] 3.5% | [3] -3.85% | [4] 5.7% | [5] -10.1% | [6] 8.7%

C=CCOC(=O)C(O)C=C (stereo not given)
inactive: [1] 7.9% | [2] -12.3% | [3] 2.3% | [4] 16.4% | [5] -1.6% | [6] 11.6%

C[N+](C)(C)/N=C(/c1ccccc1)C1CCCCC1
inactive: [1] -20.2% | [2] -2.1% | [3] -4.35% | [4] -43.5% | [5] 0.4% | [6] 7.7%

O=c1[nH]nc(Cc2ccccc2)n1/N=C\c1ccccc1
inactive: [1] -38.6% | [2] -20.6% | [3] -28.1% | [4] -11.3% | [5] -16.1% | [6] -43.2%

N#CC(C(=N/O)/C(=N\O)C(C#N)c1ccccc1)c1ccccc1 (stereo not given)
inactive: [1] -3.35% | [2] -11.1% | [3] 2.55% | [4] -4% | [5] -5.75% | [6] 25.1%

CCOC(=O)C(C(=O)OCC)=C(C)C
inactive: [1] -9.9% | [2] -32% | [3] -12.2% | [4] -3.1% | [5] -26.1% | [6] -37.3%

CC(=O)Nc1ccc(N=Nc2c(C)nn(C(=N)N)c2C)cc1
inactive: [1] -5.45% | [2] -8.55% | [3] 0.45% | [4] 0.6% | [5] -4.2% | [6] 9%

COc1ccc(-c2cc(=O)c3cc(C)c(C)c(C#N)c3o2)cc1
inactive: [1] -25.9% | [2] -29.6% | [3] -35.8% | [4] -17.5% | [5] -29.9% | [6] -37.5%

CCCCCCCCCCCCCC(=O)Cl
inactive: [1] -52.4% | [2] -4% | [3] -47.2% | [4] -39.9% | [5] -65.5% | [6] -104%

COC(=O)[C@]1(C)CCC[C@]2(C)c3cc(Br)c(C(C)C)cc3CC[C@H]12
inactive: [1] -18.6% | [2] -9.25% | [3] -6.3% | [4] -44.5% | [5] -4.55% | [6] -1.8%

CC1CCc2[nH]nc(CC3CC(=O)NC(=O)C3)c2C1 (stereo not given)
inactive: [1] 15.9% | [2] -2.2% | [3] 10.8% | [4] 27.2% | [5] -7.35% | [6] 3.7%

CC(C)COC(=O)c1cc(O)[nH]c(=O)c1
inactive: [1] -19.6% | [2] -7.8% | [3] 1.75% | [4] -40.1% | [5] -15.5% | [6] -6.8%

Cc1cc(C(=O)O)c2c([nH]1)c(C)cc1nc3ccccc3c12
inactive: [1] 12.6% | [2] 5.65% | [3] -10% | [4] 12.1% | [5] 4.95% | [6] -19.2%

C=CCc1cccc(C)c1O
inactive: [1] 18.9% | [2] -16.1% | [3] 20.4% | [4] 13.6% | [5] -2.6% | [6] 20.3%

CC(C)(C(N)=O)c1ccccc1
inactive: [1] -28.1% | [2] -3.85% | [3] 16.6% | [4] -28.4% | [5] -1.55% | [6] -5.05%

Cn1c(=O)c2[nH]c(=S)n(CC3CCCCC3)c2n(C)c1=O
inactive: [1] -1.95% | [2] -3.55% | [3] -8.4% | [4] -29% | [5] 0.1% | [6] 17.4%

CCN(CC)CCCC(C)Nc1cc(C)nc(Nc2nc3cc(Cl)c(Cl)cc3[nH]2)n1 (stereo not given)
active: [1] 96.8% | [2] 94.1% | [3] 97.4% | [5] 83.9% | [6] 95.8%
inactive: [4] 56.2%

CC(C)C(NC(=O)OC(C)(C)C)C(=O)NCC(=O)OCc1ccccc1 (stereo not given) (Boc-[ξV]-Gly-OBn)
inactive: [1] -37.9% | [2] -36% | [3] 12.2% | [4] -3.3% | [5] -8.6% | [6] -21.6%

O=C(Nc1cccc2ccccc12)OCCBr
inactive: [1] 6.85% | [2] -9.95% | [3] 3.25% | [4] 7% | [5] -10.2% | [6] -7.4%

CCOC(OCC)n1ncnc1NC(=S)NCc1ccccc1
inactive: [1] -15.4% | [2] -23.6% | [3] 3.75% | [4] -2.7% | [5] -5.85% | [6] -11.2%

O=C1CSC(c2ccccc2Br)N1c1nncs1 (stereo not given)
inactive: [1] -5.05% | [2] -5.7% | [3] 1.95% | [4] 0.9% | [5] 13.6% | [6] 7.75%

CCC(C(=O)O)c1cccc2c(C)ccc(C)c12 (stereo not given)
inactive: [1] 8.25% | [2] 3.55% | [3] 21.4% | [4] 23.2% | [5] 7.7% | [6] 8.15%

CCCCCCCCN(C)/N=N/c1nc[nH]c1C(N)=O
inactive: [1] 20.7% | [2] -4.7% | [3] 15.1% | [4] 17.6% | [5] 17.8% | [6] 24.4%

Cc1nc(NS(=O)(=O)c2ccc(N)cc2)nc(C)c1Br
inactive: [1] -9.75% | [2] -9.55% | [3] 4.1% | [4] -52% | [5] -14.7% | [6] -15.1%

C/C(=N\OC(=O)c1c(-c2c(Cl)cccc2Cl)noc1C)c1ccccc1O
inactive: [1] 1.5% | [2] -23.4% | [3] -1.6% | [4] 12.2% | [5] -21.9% | [6] -4.75%

Cn1nnc2c(C(N)=S)ncn2c1=O
inactive: [1] 30.1% | [2] 11% | [3] 10.7% | [4] 19.6% | [5] 17.9% | [6] 22%
